Assay outcomes deposited in PubChem BioAssay by National Center for Advancing Translational Sciences (NCATS).
The list is not random: actives were taken first. Their share in the collection is about 12%.
BAZ2B block = inhibitors of human BAZ2B bromodomain. Q9UIF8. AlphaScreen BAZ2B-H3K14Ac peptide displacement. Potency, µM (doses to about 114 µM), without a hit: top-dose activity change, negative = inhibition, usual class: inhibitors. 360,000 tested, 4.4% active. AID 504333; note: % is set by controls: 0 for no effect and ±100 for the full control effect; nearly all actives have a fitted effect of over 60% in size
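BAZ2B (50 nM) with biotin-H3(5-23)K14Ac peptide (50 nM) in PBS pH 7.4, 0.01% Tween-20, preformed 30 min, then compound 30 min at room temperature; top concentration 110uM. AlphaScreen streptavidin donor/nickel chelate acceptor beads (10 ug/mL final), 20 min dark, signal read.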
JMJD2A Tudor inh = blocks the human JMJD2A Tudor domain; O75164; AlphaScreen JMJD2A-Tudor / H3K4me3 peptide binding; Potency, µM (titrated, usually from 114 µM), for inactives: at the top dose activity change, negative = inhibition, usual class: inhibitors; 390,000 tested, 4.4% active; AID 504339; note: % is set by controls: 0 for no effect and ±100 for the full control effect; nearly all actives have a fitted effect of over 50% in size
L3MBTL1 block = L3MBTL1 (human) inhibition; Q9Y468; AID 485360; Potency, µM (top dose mostly 57.1 µM), inactives show at the highest dose activity, negative = inhibition, hits mostly inhibitors; AlphaScreen L3MBTL1–H3K9me1 peptide binding; 230,000 tested, 0.66% active; note: % is set by controls: 0 for no effect and ±100 for the full control effect; nearly all actives have a fitted effect of over 60% in size
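First, the protein-peptide complex forms for 30 min at room temperature (L3MBTL1 50 nM, biotinylated H3K9me1 peptide 75 nM). Next, compounds are pin-transferred and incubated 30 min. Finally, AlphaScreen beads are added and read after 30 min.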
Sfp PPTase inh = blocks B. subtilis Sfp PPTase activity; Q9F4F7; Biochemical Sfp PPTase activity, qHTS; Potency, µM, inactives show largest response in the series, negative = inhibition, usual class: inhibitors; 310,000 tested, 3.5% active;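 note: the enzyme is Sfp with the accession as filed and its product quenches rhodamine fluorescence; 0% = enzyme reaction without inhibitor and -100% = no enzyme wells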
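Fluorescence-quenching assay with 15 nM Sfp, 5 uM rhodamine-CoA and 12.5 uM BHQ-2-labelled ybbR peptide in pH 7.6 Hepes/MgCl2 buffer. Enzyme was pre-incubated with compound for 15 min at room temperature. Rate was taken from the 30-min fluorescence change (525/598 nm).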
G9a inh = inhibitors of human histone lysine methyltransferase G9a | Q96KQ7 | Potency, µM (titrated, usually from 102 µM), without a hit: at the highest dose activity, negative = inhibition, most hits filed as inhibitors | 350,000 tested, 8.8% active | AID 504332 | G9a H3K9 monomethylation, AlphaScreen, 2 h; note: % is set by controls: 0 for no effect and ±100 for the full control effect; nearly all actives have a fitted effect of over 75% in size
Target sequence (Q96KQ7 913-1193 limits assumed): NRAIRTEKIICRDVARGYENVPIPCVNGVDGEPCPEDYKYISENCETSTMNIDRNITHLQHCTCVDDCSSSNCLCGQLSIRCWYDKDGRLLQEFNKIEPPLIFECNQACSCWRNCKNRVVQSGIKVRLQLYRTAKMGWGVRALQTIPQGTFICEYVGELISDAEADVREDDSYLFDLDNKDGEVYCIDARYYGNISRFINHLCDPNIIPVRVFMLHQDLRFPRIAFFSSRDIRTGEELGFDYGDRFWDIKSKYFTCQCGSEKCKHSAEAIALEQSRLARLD
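AlphaScreen read-out: biotin-H3K9 peptide (500 nM) methylation by 20 nM enzyme with 20 uM SAM, 2 h at room temperature after 15 min compound preincubation; anti-monomethyl H3K9 antibody plus donor/acceptor beads, 10 min dark.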
HP1b binding inh = blocks HP1-beta chromodomain binding to methylated histone tails | AlphaScreen HP1-beta / biotin-H3K9me3 peptide binding | Potency, µM (doses to about 114 µM), for inactives: at the top dose activity change, negative = inhibition, hits mostly inhibitors | AID 540317 | 390,000 tested, 0.56% active | P83916; note: nearly all actives have a fitted effect of over 70% in size
Target sequence (P83916 whole entry, looked up): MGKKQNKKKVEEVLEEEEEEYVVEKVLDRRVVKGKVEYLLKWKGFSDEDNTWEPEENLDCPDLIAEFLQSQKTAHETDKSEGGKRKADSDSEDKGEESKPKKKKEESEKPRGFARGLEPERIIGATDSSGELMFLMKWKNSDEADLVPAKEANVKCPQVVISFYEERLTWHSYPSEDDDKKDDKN
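Compound inhibition of the preformed complex between 50 nM HP1-beta and 50 nM biotinylated H3K9me3 peptide was read by AlphaScreen. Buffer was PBS pH 7.4 with 0.01% Tween-20. Incubations ran 30 min at room temperature, with 10 ug/mL donor/acceptor beads.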
An asterisk follows results filed as active; ? = inconclusive; nt = not tested or not shown; [ ] = dose if it differs, or a comment. Calls come from the whole dose curve; as a rule, active = well fitted curve in the direction sought with a large enough effect; inconclusive = small, poorly fitted or top-dose-only effect, or another doubt; inactive = no such curve, though single readings can be large; an effect the other way counts as inactive or inconclusive. Potency is the fitted concentration of half-maximal effect.

SMILES | BAZ2B block | JMJD2A Tudor inh | L3MBTL1 block | Sfp PPTase inh | G9a inh | HP1b binding inh
CCOC(=O)c1c[nH]c2c(C)ccc(Cl)c2c1=O | -18% | 28µM* | 0%[11.4 µM] | 9% | 6% | 6%
CC1(C)CCCN(C(=O)c2coc(=O)c(Br)c2)C1 | 20µM* | 18µM* | 6.3µM* | -4% | nt | -95%
O=C(c1ccco1)N1CCN(C(=O)c2cc(-c3ccncc3)nc3ccc(Br)cc23)CC1 | nt | 2% | nt | nt | nt | 17%
COc1ccc(S(=O)(=O)Nc2c(F)cccc2F)cc1 | -14% | 25µM* | 2% | 14% | -4% | 50µM*
Cc1ccc(C)c(Cn2c(=O)n(Cc3ccccc3)c(=O)c3c(C)c(C)sc32)c1 | 1% | -7% | nt | nt | -2%[59 µM] | 34%
COC(=O)c1sc(N2C(=O)C(O)=C(C(=O)c3ccc(C)o3)C2c2cccs2)nc1C (stereo not given) | -31% | ? | nt | ? | 10µM* | 6%
O=C(CNC(=O)C1CCCCCC1)OC(C(=O)Nc1cc(C(F)(F)F)ccc1Cl)c1ccccc1 (stereo not given) | nt | -16% | nt | nt | nt | nt
COc1cc(NC(=O)c2ccc(NC(=O)N3CCSc4ncccc43)cc2)cc(OC)c1 | -29% | -20% | nt | nt | ? | 10%
Cc1cc(C)cc(Nc2cc(C(=O)NC3CCC(C)CC3)c3ccccc3n2)c1 (stereo not given) | nt | -15% | nt | nt | 5%[59 µM] | 14%
Cc1cccc(C(=O)NCC(=O)OC(C(=O)Nc2cc(C(F)(F)F)ccc2Cl)c2ccccc2)c1 (stereo not given) | nt | -21% | nt | nt | nt | nt
COCCn1nnnc1C(c1ccccn1)N1CCN(c2cccc(C)c2C)CC1 (stereo not given) | -21% | -24% | 1% | 4% | ? | 27%
CCOc1ccc(C(=O)Nc2c(C)nc(Nc3ccccc3)nc2Nc2ccccc2)cc1OCC | -31% | -12% | nt | nt | -27%[59 µM] | 23%
Cc1ccc(CNC(=O)CCn2cnc3ccccc3c2=O)cc1 | -30% | -29% | nt | nt | -13%[59 µM] | 2%[57 µM]
COc1cc(O)c(C(CCN2CCOCC2)c2ccc(N(C)C)cc2)c(OC)c1 (stereo not given) | 35µM* | 45µM* | nt | 15% | ? | ?
C/C=C(\C)C(=O)NCCN1C2=NC[C@H](C)N2C[C@@H]1Cc1ccc(OC)cc1 | -6% | -14% | 7% | 9% | nt | 38%
CCc1ccc(CN(C)CC(=O)Nc2ccccc2[N+](=O)[O-])cc1 | ? | ? | -11% | 5% | 79µM* | -24%
C=CCNc1oc(-c2cccs2)nc1C#N | -36% | -14% | nt | 8% | 16%[2.33 µM] | 2%
CC1CCCC(N2CCN(C(=O)c3cccc(F)c3)CC2)C1 (stereo not given) | 50µM* | 4.5µM* | nt | -19% | ? | ?
Cc1cc(C)nc(-n2nc(C)c3c(=O)[nH]c(C(F)(F)F)nc32)n1 | -5% | 79µM* | -4% | -29% | -41%[59 µM] | 10%
CCc1ccc(S(=O)(=O)c2nnn3c2nc(N(CC)Cc2ccccc2)c2cc(Cl)ccc23)cc1 | 12% | 3% | nt | nt | 8%[59 µM] | 41%
COc1ccc(C(=O)N/C(=C\c2ccccc2)C(=O)NC(CCSC)C(=O)O)cc1 (stereo not given) | 10% | -2% | 1% | 23% | 56µM* | 44%
C=CCNC(=O)/C(=C/c1cccc([N+](=O)[O-])c1)NC(=O)c1ccccc1 | 0% | -5% | 8% | 21% | -2% | 18%
COc1ccc(N2CCN(CCCNC(=O)c3ccc4nc(CCc5ccccc5)oc4c3)CC2)cc1 | 32µM* | 22µM* | nt | nt | ? | -16%[57 µM]
CCOc1ccc(NC(=O)CSc2ncc3c(n2)-c2ccccc2N(C)S3(=O)=O)cc1 | -1% | 0% | nt | nt | -4%[59 µM] | 24%
CCOC(=O)CC1=C(C(=O)OCC)C(c2ccc(C)o2)C(C#N)=C(N)O1 (stereo not given) | -31% | -32%[11.4 µM] | -5% | -9% | 25µM* | 32%
Cc1c(Cc2ccc3c(c2)OCO3)sc(NC(=O)c2ccccc2)c1C(N)=O | 0% | -14% | 7% | ? | 32µM* | 11%
